Columns and labels:
Assay in all cases: PBM binding z-score (relative to random genomic background probes); higher = stronger binding; sequences stand for … in GC…GCGATTGACAGCGTAGAATGAAGG
[1] = tested on: FXR:RXRa (NR concentration 270 nM, RXRa partner concentration 90 nM)
Summary of the method: (§1)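 Binding z-scores take random background probes as their reference. They come from custom Agilent 4×180K protein-binding microarrays incubated 1 h with ligand-free nuclear receptor dimers, with antibodies against each partner (one per run) detecting binding. Scanned fluorescence was regression-normalized.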

[2] = tested on: LXRa:RXRa (NR concentration 270 nM, RXRa partner concentration 90 nM)
Summary of the method: as §1

[3] = tested on: LXRa homodimer (NR concentration 270 nM)
Summary of the method: as §1

[4] = tested on: LXRb:RXRa (NR concentration 270 nM, RXRa partner concentration 90 nM)
Summary of the method: as §1

[5] = tested on: LXRb homodimer (NR concentration 270 nM)
Summary of the method: as §1

[6] = tested on: PPARa:RXRa (NR concentration 270 nM, RXRa partner concentration 90 nM)
Summary of the method: as §1

[7] = tested on: PPARg:RXRa (NR concentration 180 nM, RXRa partner concentration 90 nM)
Summary of the method: as §1

[8] = tested on: PPARg:RXRa 270nM:90nM, anti-RXR (NR concentration 270 nM, RXRa partner concentration 90 nM)
Summary of the method: as §1

[9] = tested on: PPARg:RXRa 30nM:10nM, anti-RXR (NR concentration 30 nM, RXRa partner concentration 10 nM)
Summary of the method: as §1

[10] = tested on: PPARg:RXRa 90nM:30nM, anti-RXR (NR concentration 90 nM, RXRa partner concentration 30 nM)
Summary of the method: as §1

[11] = tested on: PPARg:RXRa DBDmut IVT, anti-RXR (DBD mutation: RXRa K156A/R161A, NR concentration 270 nM, RXRa partner concentration 90 nM)
Summary of the method: as §1

[12] = tested on: PPARg:RXRa IVT, anti-PPARg (NR concentration 270 nM, RXRa partner concentration 90 nM)
Summary of the method: as §1

[13] = tested on: PPARg DBDmut:RXRa IVT, anti-PPARg (DBD mutation: PPARg1 K132A/R137A, NR concentration 270 nM, RXRa partner concentration 90 nM)
Summary of the method: as §1

[14] = tested on: PPARg DBDmut IVT, anti-PPARg (DBD mutation: PPARg1 K132A/R137A, NR concentration 270 nM)
Summary of the method: as §1

[15] = tested on: PPARg homodimer (NR concentration 180 nM)
Summary of the method: as §1

[16] = tested on: PXR:RXRa (NR concentration 270 nM, RXRa partner concentration 90 nM)
Summary of the method: as §1

[17] = tested on: PXR homodimer (NR concentration 270 nM)
Summary of the method: as §1

[18] = tested on: RARa:RXR (NR concentration 270 nM, RXRa partner concentration 90 nM)
Summary of the method: as §1

[19] = tested on: RARa homodimer (NR concentration 270 nM)
Summary of the method: as §1

[20] = tested on: RARb:RXRa (NR concentration 270 nM, RXRa partner concentration 90 nM)
Summary of the method: as §1

Row | Sequence | PBM binding z-score [1] | PBM binding z-score [2] | PBM binding z-score [3] | PBM binding z-score [4] | PBM binding z-score [5] | PBM binding z-score [6] | PBM binding z-score [7] | PBM binding z-score [8] | PBM binding z-score [9] | PBM binding z-score [10] | PBM binding z-score [11] | PBM binding z-score [12] | PBM binding z-score [13] | PBM binding z-score [14] | PBM binding z-score [15] | PBM binding z-score [16] | PBM binding z-score [17] | PBM binding z-score [18] | PBM binding z-score [19] | PBM binding z-score [20]
1 | CGAACTAGGTCAGAACGGGACAGTGAAGGATGAT | 0.777 | 0.488 | -0.316 | 0.113 | -0.487 | 3.16 | 5.01 | 4.15 | 1.79 | 3.38 | 6.92 | 7.17 | 2.46 | 2.6 | 1.57 | 0.217 | -0.225 | 0.856 | -0.237 | 2.75
2 | GCTGCTGGGTCAGGTTGGTCAGCTAACGGGTACG | 0.641 | 0.222 | -0.341 | 0.236 | -0.403 | 1.32 | 0.104 | 0.429 | -0.561 | 0.0436 | 1.8 | 1.47 | -0.97 | -0.347 | 0.551 | 0.0327 | -0.0848 | 0.539 | -0.315 | 2.84
3 | GCTTGTAGATTAAGGTTAAGAAAGACTAAGCTAA | 0.292 | 0.89 | -0.399 | 0.611 | -0.832 | 1.32 | 0.216 | 0.627 | -0.258 | 0.49 | -0.0536 | 0.119 | 0.205 | -0.0743 | 0.0936 | 0.375 | -0.332 | 1.01 | 0.194 | 0.875
4 | ATCTCTAGGTACAGTTCAGTGAAAGATCGATAGA | 0.629 | 0.639 | 0.57 | 0.6 | 1.26 | 0.51 | 0.382 | 0.647 | 0.518 | 0.644 | 0.631 | 0.726 | 1.18 | 1.5 | 0.523 | 0.814 | 0.988 | 0.458 | 1.24 | 0.918
5 | AGAACGAGGGCAATAAGTTGATAGCACGGGTGGC | 0.456 | 0.268 | -0.278 | -0.143 | -0.518 | 1.24 | 1.44 | 0.893 | 0.0758 | 0.217 | 3.47 | 2.3 | 0.463 | -0.691 | 0.0949 | 1.09 | 3.39 | 0.217 | 0.04 | 1.84
6 | ACAGACAGGTTAGTGAAGGTAACTCAGCTGGACG | 0.616 | 0.393 | -0.196 | -0.21 | -0.3 | 0.259 | 0.68 | 0.049 | -0.22 | 0.0314 | 0.174 | 0.407 | 0.284 | 0.465 | 0.573 | -0.0921 | -0.25 | 0.306 | 0.0654 | 0.755
7 | TCTAGTTGGGCACGGAGGTCACACACGACGGGTA | 2.68 | 2.91 | 1.6 | 2.66 | 0.446 | 3.52 | 2.82 | 3.41 | 2.73 | 2.96 | 1.69 | 2.93 | 1.02 | -0.0176 | 2.73 | 3.91 | 0.835 | 4.24 | 0.793 | 3.36
8 | CTCGAGAGGTCGTGCTCAGGTGAGTATACCAAAC | 3.66 | 2.94 | -0.247 | 3.32 | -0.109 | 4.28 | 1.58 | 2.21 | 0.228 | 1.11 | 0.51 | 1.53 | -0.297 | -0.226 | 0.544 | 3.09 | 0.214 | 3.6 | -0.876 | 2.79
9 | CGTCCAAGGTCAAGGGTCAGTGAAGAGATGACGG | 7.75 | 5.84 | 1.02 | 5 | 0.392 | 6.46 | 8.85 | 7.9 | 6.12 | 7.94 | 3.08 | 5.28 | 0.202 | -0.0608 | 5 | 5.97 | 1.43 | 8.23 | 1.5 | 5.81
10 | GCTAGCAGGCCATTTGGGCCACTCAATGACGGGC | -0.514 | -0.935 | -0.951 | -1.27 | -1.17 | -0.573 | 0.102 | -0.789 | -0.989 | -1.19 | 0.571 | 0.308 | -1.6 | -2.1 | -1.14 | -0.943 | -1.18 | -1.05 | -0.661 | -0.143
11 | CAAACTAGGTCAAGATGTCAAAGTCCGCTTCCCG | 3.9 | 3.18 | 0.475 | 2.4 | 0.306 | 4.98 | 8.33 | 7.27 | 4.86 | 7.04 | 8.4 | 8.48 | 2.81 | 1.01 | 2.29 | 1.86 | -0.0603 | 3.02 | 0.666 | 4.12
12 | ATCGAAAGGTAGTGAGGTGAGTATACAGAAAGGC | 0.0464 | -0.187 | 0.0161 | -0.247 | -0.154 | 0.153 | 0.582 | 0.0693 | 0.155 | 0.0111 | -0.75 | 0.597 | 0.685 | 1.02 | -0.358 | -0.273 | 0.226 | -0.126 | 0.18 | 0.322
13 | CCTCCTGGGCCAAAAAGGTCATTGATGCCGATAA | 3.19 | 3.89 | 2.81 | 4.12 | 0.202 | 4.47 | 0.997 | 2.63 | 0.448 | 1.63 | -0.0525 | 1.53 | -0.96 | -0.947 | 2.51 | 4.62 | 2.5 | 4.44 | 0.621 | 3.9
14 | CCGACTGCGGCATAAGGTTACCATAAGCCAGCCC | 0.434 | 1.84 | -0.038 | 0.877 | -0.74 | 0.702 | 0.575 | 0.243 | -0.468 | -0.29 | -0.303 | -0.677 | -0.568 | -0.753 | 0.108 | 0.121 | -0.316 | 0.892 | 0.0382 | 0.791

Source: the supplement of paper PMC6555819
